# Records with an inconclusive call do not appear. A number with no mark means an inactive call. Activity calls are given as the source filed them. Calls follow the shape of the dose curve; as a rule, active = well fitted cell-killing curve with a large enough effect; inconclusive = small, poorly fitted or top-dose-only effect, or effect the other way; inactive = no such curve, though single readings can be large or run the other way.
# Assay: Quantitative High-Throughput drug screen in 47 multiple myeloma cell lines against the NCATS MIPE library collection: FR4_PLB cell viability assay (AID 1918924; also: nearly all actives have a fitted effect of over 35% in size)
# Conditions: FR4_PLB myeloma cells viability, CellTiter-Glo ATP, 48 h; series mostly up to 45.8 µM; viability (% of DMSO control): at the top concentration
# Description: PI: Beverly A. Mock Ph.D.
# Laboratory of Cancer Biology and Genetics,
# Center for Cancer Research, National Cancer Institute,
# National Institute of Health, Bethesda, Maryland
# Drug resistance and disease progression are common in multiple myeloma (MM) patients, underscoring the need for new therapeutic combinations. […] We hypothesized that effective combinations would reduce MYC expression and enhance p16 activity. […] These preclinical data identify potentially useful drug combinations for evaluation in drug-resistant MM and reveal potential mechanisms of combined drug sensitivity.
# Described herein is the primary MIPE qHTS used to cherrypick compounds. Validated compounds were then further tested for potential synergistic activiy.
# [1] Peat TJ, Gaikwad SM, Dubois W, Gyabaah-Kessie N, Zhang S, Gorjifard S, Phyo Z, Andres M, Hughitt VK, Simpson RM, Miller MA, Girvin AT, Taylor A, Williams D, D'Antonio N, Zhang Y, Rajagopalan A, Flietner E, Wilson K, Zhang X, Shinn P, Klumpp-Thomas C, McKnight C, Itkin Z, Chen L, Kazandijian D, Zhang J, Michalowski AM, Simmons JK, Keats J, Thomas CJ, Mock BA. Drug combinations identified by high-throughput screening promote cell cycle transition and upregulate Smad pathways in myeloma. Cancer Lett. 2023 Aug 1;568:216284. doi: 10.1016/j.canlet.2023.216284. Epub 2023 Jun 24. PMID: 37356470; PMCID: PMC10408729.
# SEQUENCE No. (e.g., 1, 2, 3, etc.); […] (e.g., Cells, Incubation, Reagent, etc.); VALUE and DESCRIPTION.
# 1; Cells; 5 uL; white, solid bottom 1536-well Greiner assay plate.
# 2; Compounds; 23 nL; Kalypsis pin tool (Wako USA) equipped with a 1536-well pin head to transfer to the assay plates.
# 3; Incubation; 48 hours; 37C incubation.
# 4; Reagent;5uL; CellTiter Glo (Promega).
# 5; Detector; 425V; Luminescence; Viewlux PerkinElmer.
# NOTES (numbers refer to Sequence numbers above)
# 1. The cell-based screening methods employed in this study were like those previously published. Briefly, the corresponding myeloma cell lines were screened in 1,536-well plates with 500 cells, 5-uL per well for inhibition of cell viability (assessed by measuring ATP levels with CellTiterGlo).
# 2. NCATS MIPE 4.0 library of approved and investigational drugs were added using the Kalypsis pin tool. Wells treated with DMSO only for 100% viability and media only wells for 0% viability were used as controls.
# 3. The assay plates were covered and incubated for 48 hours in a 37C, 5% CO2 incubator with controlled humidity.
# 4. After 48 hours, CellTilter-GloTM luminescent substrate mix (Promega) reagent was added to the assay plate and plates we incubated for 5 min at room temperature.
# 5. Signal was measured as median relative luminescence units on a ViewLux (PerkinElmer) multiplate reader.
# [1] Heske CM, Davis MI, Baumgart JT, Wilson K, Gormally MV, Chen L, Zhang X, Ceribelli M, Duveau DY, Guha R, Ferrer M, Arnaldez FI, Ji J, Tran HL, Zhang Y, Mendoza A, Helman LJ, Thomas CJ. Matrix Screen Identifies Synergistic Combination of PARP Inhibitors and Nicotinamide Phosphoribosyltransferase (NAMPT) Inhibitors in Ewing Sarcoma. Clin Cancer Res. 2017 Dec 1;23(23):7301-7311. doi: 10.1158/1078-0432.CCR-17-1121. Epub 2017 Sep 12. PMID: 28899971; PMCID: PMC6636827.
# Potency is read from the fitted curve at half-maximal effect.
SMILES,Potency,viability (% of DMSO control) [%]
COc1cccc2c(NCc3ccccc3)nc(-n3c(N)nc4ccccc43)nc12,6.62 µM (active),
Cc1cnc(Nc2ccc(F)cc2Cl)nc1-c1c[nH]c(C(=O)N[C@H](CO)c2cccc(Cl)c2)c1,29.6 µM (active),
C[C@H]1C[C@@H]2[C@@H]([C@@H](O)C[C@@]3(C)[C@H]2CC[C@]3(O)C(=O)CO)[C@@]2(C)C=CC(=O)C=C12,,99.9
NC(=O)c1cccc2cn(-c3ccc([C@@H]4CCCNC4)cc3)nc12,,78.5
C[C@@H]1COC(Nc2ccc3ncnc(Nc4ccc(OCc5nccs5)c(Cl)c4)c3c2)=N1,16.6 µM (active),
Nc1cccc(-c2cc3c(Oc4cccc(O)c4)ncnc3[nH]2)c1,14.8 µM (active),
Nc1ccc(C(=O)c2cc3c(ccc4ccccc43)[nH]2)cc1,1.18 µM (active),
O=C(Nc1ncc(-c2cc(C(F)F)nn2-c2c(Cl)cccc2Cl)s1)C1CC1,0.235 µM (active),
C[C@@H](Oc1cc(-c2cnn(C3CCNCC3)c2)cnc1N)c1c(Cl)ccc(F)c1Cl,18.7 µM (active),
COc1cc(C)c(Sc2cnc(NC(=O)c3ccc(CNC(C)C(C)C)cc3)s2)cc1C(=O)N1CCN(C(C)=O)CC1 (stereo not given),14.8 µM (active),
CC(C)c1ccccc1Cc1cc(C(=O)Nc2ccc(S(=O)(=O)c3ccccc3C(C)(C)C)cc2)c(O)c(O)c1O,9.35 µM (active),
CC(C)c1ccc(Cn2ccc3c4c(N)nc(NC5CC5)nc4ccc32)cc1,4.18 µM (active),
C=C1C(=CC=C2CCC[C@]3(C)[C@@H]([C@H](C)C=C[C@H](C)C(C)C)CC[C@@H]23)C[C@@H](O)C[C@@H]1O,5.9 µM (active),
Cc1nc2cnc3ccc(C#Cc4cccnc4)cc3c2n1-c1ccc(C(C)(C)C#N)cc1,0.118 µM (active),
CC(C)[C@H](C(=O)Nc1ccc(C(=O)NO)cc1)c1ccccc1,0.372 µM (active),
CC(=O)SC[C@@H](C)C(=O)N1CCC[C@H]1C(=O)N[C@@H](Cc1ccccc1)C(=O)O,,105
Fc1cc(-c2cccc3ncc(-c4cnn(C5CCNCC5)c4)nc23)cc(F)c1CN1CCOCC1,18.7 µM (active),
Cc1cn2c(-c3cn[nH]c3)cnc2c(Nc2ccc(C(=O)N3CCNCC3)cc2F)n1,16.6 µM (active),
Cn1cncc1[C@@](N)(c1ccc(Cl)cc1)c1ccc2c(c1)c(-c1cccc(Cl)c1)cc(=O)n2C,20.9 µM (active),
Cn1c2cc(S(C)=O)sc2c2cnn(Cc3cccc(N)c3)c(=O)c21 (stereo not given),,122

SMILES,Potency,viability (% of DMSO control) [%]
COC(=O)C1=C(C)NC(C)=C(C(=O)OCCN2CCN(C(c3ccccc3)c3ccccc3)CC2)C1c1cccc([N+](=O)[O-])c1 (stereo not given),,125
COc1cc(=C2C=c3ccccc3=N2)[nH]c1=Cc1[nH]c(C)cc1C,1.18 µM (active),
COc1cc2c(cc1-c1c(C)noc1C)ncc1[nH]c(=O)n([C@H](C)c3ccccn3)c12,0.833 µM (active),
NC(=O)Nc1cc(-c2cccc(F)c2)sc1C(=O)N[C@H]1CCCNC1,0.0833 µM (active),
C[C@@H]1CN(CC(=O)Nc2ccc3c(c2)Cc2cccc(-c4cc(=O)cc(N5CCOCC5)o4)c2S3)C[C@H](C)O1,16.6 µM (active),
Cc1c(CN2CCN(S(C)(=O)=O)CC2)sc2c(N3CCOCC3)nc(-c3cnc(N)nc3)nc12,0.105 µM (active),
Cc1cc(Nc2ncnc3ccc(-c4ccc(CNCCS(C)(=O)=O)o4)cc23)ccc1Oc1ccn2ncnc2c1,18.7 µM (active),
CC[C@@H]1C(=O)N(C)c2cnc(Nc3ccc(C(=O)NC4CCN(C)CC4)cc3OC)nc2N1C1CCCC1,0.0235 µM (active),
CC(=O)Nc1sc2c(c1-c1nc3ccccc3s1)CNC2,20.9 µM (active),
CC(C)(C)c1cnc(CSc2cnc(NC(=O)C3CCNCC3)s2)o1,0.0935 µM (active),
O=C(Nc1nc2cccc(-c3ccc(CN4CCS(=O)(=O)CC4)cc3)n2n1)C1CC1,9.35 µM (active),
Clc1cccc(-c2nnnn2Cc2cccnc2)c1Cl,,97.4
CNC(=O)CN1CCC(Oc2cc3c(Nc4cccc(Cl)c4F)ncnc3cc2OC)CC1,0.0264 µM (active),
COC(=O)Nc1ccc(-c2nc(N3CCOCC3)c3cnn(C4CCN(Cc5cccnc5)CC4)c3n2)cc1,0.0469 µM (active),
CN[C@H]1CCc2cc(OC)c(OC)c(OC)c2-c2ccc(OC)c(=O)cc21,,33.9
COc1ccc(C(=O)CC2(O)C(=O)Nc3c(Cl)ccc(Cl)c32)cc1 (stereo not given),0.833 µM (active),
Cc1ccc(NC(=O)C2(c3ccc4c(c3)OC(F)(F)O4)CC2)nc1-c1cccc(C(=O)O)c1,0.0469 µM (active),
Cc1cc(N2CCOCC2)cc2[nH]c(-c3c(NC[C@@H](O)c4cccc(Cl)c4)cc[nH]c3=O)nc12,23.5 µM (active),
Cc1ccc(C(=O)Nc2cccc(C(F)(F)F)c2)cc1-c1ccc2nc(NCCN3CCOCC3)ncc2c1,10.5 µM (active),
CCC1=C[C@@H]2CN(C1)Cc1c([nH]c3ccccc13)[C@@](C(=O)OC)(c1cc3c(cc1OC)N(C)[C@@H]1[C@@](O)(C(=O)OC)[C@H](OC(C)=O)[C@]4(CC)C=CCN5CC[C@]31[C@@H]54)C2,0.0047 µM (active),
